Test results reported in PubChem BioAssay AID1645853 (Buhrlage Lab, Dana-Farber Cancer Institute and Novartis …, 2021).
The whole screen tested about 47,000 compounds, of which about 2,000 (4.3%) were called active. Cut-off read from the data, not from the text of the source: active = inhibition above about 30%; inactive = the rest. The full list was thinned out, with actives kept by preference.

target: Ubiquitin carboxyl-terminal hydrolase 8 (Homo sapiens) (UniProt P40818); experiment: blocks human USP8 ubiquitin-rhodamine cleavage (AID 1645853); settings: purified USP8, Ub-rhodamine cleavage fluorescence, 30 min; at 20 µM; active compounds read high
Sequence (P40818 whole entry, looked up): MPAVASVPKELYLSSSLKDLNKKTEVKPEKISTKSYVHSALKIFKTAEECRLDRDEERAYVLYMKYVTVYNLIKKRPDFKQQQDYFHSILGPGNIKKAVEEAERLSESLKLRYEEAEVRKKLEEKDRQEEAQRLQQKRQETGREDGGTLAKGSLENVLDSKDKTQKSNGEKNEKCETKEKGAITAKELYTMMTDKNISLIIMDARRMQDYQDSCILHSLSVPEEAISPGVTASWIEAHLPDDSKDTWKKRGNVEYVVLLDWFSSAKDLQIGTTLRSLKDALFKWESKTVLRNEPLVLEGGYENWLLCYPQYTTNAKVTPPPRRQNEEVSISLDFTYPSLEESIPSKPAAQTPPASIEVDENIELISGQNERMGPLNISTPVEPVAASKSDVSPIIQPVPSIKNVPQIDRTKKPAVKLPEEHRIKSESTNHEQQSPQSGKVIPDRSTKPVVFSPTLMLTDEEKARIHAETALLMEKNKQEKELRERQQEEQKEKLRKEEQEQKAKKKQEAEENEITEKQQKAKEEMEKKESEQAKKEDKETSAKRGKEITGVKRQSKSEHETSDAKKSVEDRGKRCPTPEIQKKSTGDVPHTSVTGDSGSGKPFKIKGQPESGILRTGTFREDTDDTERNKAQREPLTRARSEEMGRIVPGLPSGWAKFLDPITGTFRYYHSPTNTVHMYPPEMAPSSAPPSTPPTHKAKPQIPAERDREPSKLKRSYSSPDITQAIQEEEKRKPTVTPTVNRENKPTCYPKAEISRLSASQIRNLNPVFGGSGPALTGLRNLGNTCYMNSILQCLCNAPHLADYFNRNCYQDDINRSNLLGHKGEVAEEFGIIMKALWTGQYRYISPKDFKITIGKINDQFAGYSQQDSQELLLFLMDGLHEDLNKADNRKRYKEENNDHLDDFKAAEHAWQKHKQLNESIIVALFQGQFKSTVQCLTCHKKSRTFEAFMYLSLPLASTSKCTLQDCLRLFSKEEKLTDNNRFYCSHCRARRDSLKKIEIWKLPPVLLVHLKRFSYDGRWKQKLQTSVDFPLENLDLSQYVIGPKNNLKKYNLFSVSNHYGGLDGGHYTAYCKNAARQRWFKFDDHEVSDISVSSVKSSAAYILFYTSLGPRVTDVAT

SMILES | inhibition
CC(=O)Nc1ccc(S(=O)(=O)NCc2cn3ccccc3n2)cc1 | -7.51% (inactive)
CCOC(=O)c1cc2c(ccn2C)n1CC(=O)N1CCC(C)CC1 | -57.3% (inactive)
CN1CCN(c2ncc(NC(=O)c3ccc(C(F)(F)F)cc3)cn2)CC1 | -15.2% (inactive)
COCCN1CC[C@@H]2Oc3ccccc3S(=O)(=O)N(Cc3cccnc3)[C@H]2CC1 | -50.1% (inactive)
O=C(NC1CCN(Cc2ccccc2)CC1)c1cn2c(n1)CCCC2 | -18.5% (inactive)
Cc1c(-c2nn3c(-c4ccco4)nnc3s2)cccc1[N+](=O)[O-] | 89.2% (active)
Cc1csc(C2(NC(=O)Cc3cc(C)on3)CCCC2)n1 | 74.9% (active)
N#Cc1cccc(S(=O)(=O)c2c[nH]c3ccc(Cl)cc3c2=O)c1 | 46.9% (active)
Cc1cc(C)cc(C(=O)N2CCN(c3nnc4ccccn34)CC2)c1 | -9.4% (inactive)
Cc1ccc(N2CC(c3nnc(NC(=O)CCCc4ccccc4)s3)CC2=O)cc1 (configuration not stated) | -58.7% (inactive)
CC(C)N(C(=O)CSc1nc2ccc([N+](=O)[O-])cc2s1)C(C)C | 49.5% (active)
Cc1ccnc(SCc2nc(-c3ccc4c(c3)ncn4C)no2)n1 | 2.93% (inactive)
Cc1[nH]c(C)c(S(=O)(=O)NC2CC2)c1-c1nc(C2CC2)no1 | -17.3% (inactive)
COc1ccccc1CNC(=O)c1ccccc1N1C(=O)[C@@H]2Cc3c([nH]c4ccccc34)C(C)N2C1=O (some centres not stated) | -25.4% (inactive)
COc1ccccc1CN1C(=O)c2cc3occc3n2CC1(C)C(=O)NC1CCCCC1 (configuration not stated) | 13.4% (inactive)
Cc1ccc(S(=O)(=O)Oc2cccnc2)c(C)c1F | 10.5% (inactive)
COc1ccc(-c2nc3c(c(=O)c4ccccc4n3C)c(=O)n2CCc2ccc(OC)c(OC)c2)cc1 | 33.9% (active)
Cc1nc(-c2ccccc2)sc1-c1nc(-c2ccccc2)ncc1S(=O)(=O)c1ccccc1 | 63.3% (active)
O=C(c1cnccn1)N1CC(C(=O)N2CCCC2)C1 | 0.517% (inactive)
Cc1cc(NC(=O)CSc2nccn2-c2ccc([N+](=O)[O-])cc2)no1 | -89.6% (inactive)
Cc1cc2c(cc1CNC(=O)c1ccc3c(c1)CC(C)O3)OCCCO2 (configuration not stated) | -4.91% (inactive)
Cc1ccc(CNC(=O)c2nc(-c3cn(-c4ccc(Br)cc4)nc3C)no2)o1 | 13.8% (inactive)

SMILES | inhibition
CC1CCN(C(=O)c2ncn3c2CN(C)S(=O)(=O)c2ccccc2-3)CC1 | 6.05% (inactive)
C[C@H](NC(=O)Cc1ccc(Cl)cc1)C(=O)N1CCC2(CC1)NCCc1[nH]cnc12 | 21.2% (inactive)
CSc1ncnc2c1sc1nc(-c3ccccc3)c3c(c12)CC(C)(C)OC3 | 2.79% (inactive)
O=C1NC2(COC3(CCN(Cc4cccnc4)CC3)C2)Nc2ccc(Cl)cc21 (configuration not stated) | -202% (inactive)
O=C(Cn1cncn1)N1CCN(C(c2ccccc2)c2ccccc2)CC1 | -4.21% (inactive)
CC(C)(C)n1nc(C2CC2)c(Br)c1NC(=O)c1ccccc1F | 20.5% (inactive)
CCc1ccc(NC(=O)CSc2nc(-c3ccccc3F)nc3cc(=O)[nH]n23)cc1 | -16% (inactive)
COc1cc(Cl)c(NC(=O)c2cc(-c3ccccn3)n[nH]2)c(OC)c1 | 49.3% (active)
FC(F)(F)c1ccc(-c2cnc([C@@H]3COCCN3C3CCOCC3)[nH]2)cc1 | 2.96% (inactive)
Cc1ccc(-n2c(C)nnc2SCC(=O)NC2CC2)cc1 | 1.76% (inactive)
CC(C)CCNC(=O)C1(C)Cn2c(cc3ccccc32)C(=O)N1Cc1ccccc1F (configuration not stated) | 0.22% (inactive)
COCCn1c(=O)[nH]c2cc(C(=O)NCCNc3ccc([N+](=O)[O-])cc3C#N)ccc2c1=O | 55.6% (active)
CO\C=C(C(=O)OC)/C(=C\C=C\c1ccccc1)CO | -79.7% (inactive)
O=C(NCCc1ccccc1)c1ccc2c(=O)n(Cc3ccco3)c(=O)n(Cc3cccc([N+](=O)[O-])c3)c2c1 | 83.9% (active)
CC(C)Cc1nc2sc3c(NCc4ccco4)ncnc3c2c2c1CCC2 | 16.6% (inactive)
Cc1noc(C)c1S(=O)(=O)NCc1ccc2c(c1)CCN2C(=O)C(C)C | 21.9% (inactive)
CCC(Oc1ccccc1)C(=O)NCc1ccc2c(c1)OCO2 (configuration not stated) | -79.7% (inactive)
CCOc1ccc(Nc2nc(O)c(CC(=O)Nc3cccc(C)c3)s2)cc1 | 29.3% (inactive)
O=C(NCCc1ccccc1)c1cc2c(s1)CS(=O)(=O)C2 | 3.17% (inactive)
CCN1CCn2c(-c3cnn(C)c3)cnc2C12CCN(S(=O)(=O)CC(C)C)CC2 | -29.1% (inactive)
NC(=O)c1ccc(NC(=O)Cc2cc(-c3ccc(Cl)cc3)on2)cc1 | 62.4% (active)
N=C(N)C1CN(Cc2ccccc2)C(=O)NC1=O (configuration not stated) | -100% (inactive)

SMILES | inhibition
O=C(NC1CCN(Cc2ccccc2)CC1)c1cc2cn(C3CC3)cc2s1 | 31.4% (active)
O=C(Cn1c(=O)n(Cc2ccc3c(c2)OCO3)c(=O)c2ccccc21)NCc1ccco1 | 8.11% (inactive)
Cc1ccc(C(=O)N2C[C@@H]3CCN(c4ncccn4)C[C@@H]3C2)cc1 | -16.6% (inactive)
Cc1cccc(CNC(=O)CN2C(=O)C3CCCN3C(=O)c3cccc(C)c32)c1 (configuration not stated) | 5.77% (inactive)
O=C(c1cnn(-c2ccc(Cl)cc2)n1)c1cccs1 | 2.7% (inactive)
CC(=O)NC(Cc1cccc(C)c1)C(=O)NC1CCN(C(=O)c2cccc(C)c2)CC1 (configuration not stated) | -1.31% (inactive)
COc1cc(N2CC[C@@H]3[C@@H](CO[C@H]3CNc3ncccn3)C2)ncn1 | -92.4% (inactive)
CC1CCN(c2nc(F)c3c(c2F)S(=O)(=O)CCN3Cc2cccnc2)CC1 | 85.2% (active)
COc1cccc(C2C3=C(CC(C)(C)CC3=O)Nc3ccccc3N2C(=O)Cc2ccccc2)c1 (configuration not stated) | 2.23% (inactive)
COCCn1c(=O)[nH]c2cc(C(=O)N3CCC(Cc4ccccc4)CC3)ccc2c1=O | -0.0121% (inactive)
Cc1nn(-c2ccc(F)cc2)c(C)c1S(=O)(=O)NCc1ccc2c(c1)OCO2 | -20.2% (inactive)
Cc1cc(Cl)ccc1OCCCC(=O)NCc1ccccn1 | -25% (inactive)
CNC1C(OC2C(OC3C(O)C(O)C(OC(N)=O)C(O)C3N=C(N)N)OC(C)C2(O)CO)OC(CO)C(O)C1O (configuration not stated) | 0.384% (inactive)
COc1cc(C2CCN(S(=O)(=O)c3cccc(C#N)c3)CC2)on1 | -4.99% (inactive)
O=C(C1CC1)N1CC[C@@H]2Oc3ccccc3S(=O)(=O)N(Cc3ccccc3)[C@H]2CC1 | -86.6% (inactive)
Cn1nc(C2CCCN(Cc3cc(F)cc(F)c3)C2)c2nccnc21 (configuration not stated) | 32.7% (active)
N#Cc1ccccc1Cn1c(=O)n(CCCC(=O)NCc2ccc(F)cc2)c(=O)c2ccccc21 | 15.6% (inactive)
O=C(C1CCC1)N1CCCN(c2ccc([N+](=O)[O-])cn2)CC1 | -127% (inactive)
COc1ccc(-c2cnoc2-c2ccc(O)cc2O)cc1OC | 22% (inactive)
CCc1nnsc1C(=O)N1CCOC(c2cccc(N(C)C)n2)C1 (configuration not stated) | 11.8% (inactive)
Cc1ccc(-c2cn3ccn(-c4ccc(C)cc4C)c(=O)c3n2)cc1 | 43% (active)
O=C(COc1cccc2ccc(N3CCC(Cc4ccccc4)CC3)nc12)NCc1ccc(F)cc1 | 65.7% (active)

SMILES | inhibition
CCc1cccc(C)c1NC(=O)Cn1nc2ccc(C(=O)NCc3ccccc3)cn2c1=O | 74.5% (active)
O=C(Nc1ccc2c(c1)OCO2)N1CCCCCC1 | 5.28% (inactive)
CN(C)S(=O)(=O)N1CCOC(c2cncc(-c3cccc(F)c3)n2)C1 (configuration not stated) | -2.26% (inactive)
COc1cccc(CNC(=O)c2nnn(CC(=O)Nc3cc(C)ccc3C)c2N)c1 | 67.9% (active)
COc1ccc2ncc(S(=O)(=O)c3ccccc3)c(Nc3ccc(F)cc3)c2c1 | 17.2% (inactive)
O=C(NCC(=O)N1CCC2(CC1)NCCc1[nH]cnc12)c1ccc(Br)cc1 | 18.8% (inactive)
COc1ccccc1CNC(=O)c1ccc(Cl)c(S(=O)(=O)N2CCCC2)c1 | -5.09% (inactive)
CCCNc1nc(Nc2ccc(OC)cc2)c2cnn(C)c2n1 | -0.418% (inactive)
COc1cccc(S(=O)(=O)N2CCC(n3cnnc3C3CC3)CC2)c1 | 1.34% (inactive)
CCCN1CCC(N2C[C@@H]3CN(S(=O)(=O)c4ccccc4)C[C@@H]3C2)CC1 | -38.2% (inactive)
O=C(NC(c1ccccc1)C1CC1)c1ccc2c(c1)S(=O)(=O)Nc1ncnn1-2 (configuration not stated) | -8.33% (inactive)
C[C@@H]1CCCCCCCCC[C@@H](OC(=O)CCC(=O)O)C(=O)/C=C/C(=O)O1 | -0.995% (inactive)
O=C(NCc1ccc2c(c1)OCO2)C1CCCN(c2nc3ccc(Cl)cc3[nH]2)C1 (configuration not stated) | 7.49% (inactive)
CC(C)C(=O)N1[C@@H](c2ccccc2)C[C@@H]2NC(=O)CCC[C@H]21 | 1.29% (inactive)
CCOC(=O)c1c(NC(=O)c2ccco2)sc(Cc2ccc3c(c2)OCO3)c1C | 20.7% (inactive)
CC(CS(=O)(=O)c1ccc2c(c1)NC(=O)CCS2)C(=O)N1CCc2ccccc21 (configuration not stated) | -14% (inactive)
Nc1nc(N2CCCC2)nc2c1CCN(Cc1ccc3ncccc3c1)C2 | -7.44% (inactive)
Cc1ccc(Nc2nc(O)c(CC(=O)Nc3ccc(C(C)C)cc3)s2)cc1C | -0.936% (inactive)
COc1cccc(-n2c(=O)c(C(=O)NC(C)c3ccccc3)c(O)c3cccnc32)c1 (configuration not stated) | 81.5% (active)
O=C(NCc1ccccc1)c1c(O)c2cnn(Cc3ccccc3)c2[nH]c1=O | 0.46% (inactive)
C[C@H](NC(=O)c1ccc2c(c1)OCO2)c1nc2cc(-c3ccc(F)cc3)ncn2n1 | 18% (inactive)
